Here are results for 13 compounds from PubChem BioAssay (NCI).

Molecules are shown by their SMILES. About 83,000 compounds went through this panel and 20% of them were active in at least one assay; those are over-represented in the sample as a whole.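 Single-dose data. Exposure time 48 hours. Values below 10 considered active.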 Values without a mark were called inactive. Active and inactive are the calls of the source.

Some test systems named below: HCT-15 colon; HT29 colon; SNB-75 CNS; SNB-19 CNS; U251 CNS; PC-3 prostate; SK-MEL-5 melanoma; UACC-62 melanoma; LOX IMVI melanoma; SK-MEL-28 melanoma.
Common to all, as to experiment: NCI-60 one-dose screen, 48 h (100 = growth as untreated, 0 = no growth, -100 = all killed)
What all share (conditions): 10 µM unless noted

As to `COc1ccc(/C=N/Nc2cc(=O)[nH]c3ccc(C)cc23)cc1`, the growth is 87.9% in the assay on HCT-15 colon; 94.7% in the assay on HT29 colon; 108% in the assay with SNB-75 CNS; 95.2% in the assay on SNB-19 CNS; 97.1% in the assay with U251 CNS; 79.1% in the assay on PC-3 prostate. The growth in the assay on SK-MEL-5 melanoma is 69%; in the assay on UACC-62 melanoma it was 89.4%; in the assay on LOX IMVI melanoma, 91.5%; with SK-MEL-28 melanoma, 101%.
On to `O=c1n(Cc2ccc3ccccc3c2)ccn1Cc1ccc2ccccc2c1`, for which the growth was 91.4% with HCT-15 colon; 77.1% in the assay with HT29 colon; 53.2% in the assay on SNB-75 CNS; 87.2% in the assay on SNB-19 CNS; 92.5% in the assay with U251 CNS; 94.4% in the assay on PC-3 prostate. The growth in the assay with SK-MEL-5 melanoma was 95.5%; with UACC-62 melanoma, 89.8%; with LOX IMVI melanoma, 91.2%; in the assay with SK-MEL-28 melanoma, 94.3%.
`COc1cccc(Oc2ccccc2NC(=O)CNC(=O)c2cccc3ccccc23)c1`: the growth in the assay with HCT-15 colon was 17.8% [5 µM]; in the assay with HT29 colon it was 6.01% [5 µM] (active); with SNB-75 CNS it was 28% [5 µM]; in the assay with SNB-19 CNS, 41.7% [5 µM]; with U251 CNS it was 23.2% [5 µM]; with PC-3 prostate it was 26.2% [5 µM]. In addition, the growth is 11.7% [5 µM] with SK-MEL-5 melanoma, 16.1% [5 µM] with UACC-62 melanoma, 26.1% [5 µM] in the assay with LOX IMVI melanoma and 57.5% [5 µM] with SK-MEL-28 melanoma.
On to `COc1ccc2c(c1)/C(=C/c1sc(=S)n(Cc3ccco3)c1O)C=N2`, for which the growth in the assay with HCT-15 colon was 17.8%; in the assay with HT29 colon, 15.8%; in the assay on SNB-75 CNS, 1.19% (active); with SNB-19 CNS, 44.5%; in the assay with U251 CNS, 37%; in the assay with PC-3 prostate, 61.6%. The growth in the assay with SK-MEL-5 melanoma is 52.2%; with UACC-62 melanoma, 38.9%; with LOX IMVI melanoma, 35.9%; in the assay with SK-MEL-28 melanoma, 47.4%.
Consider `O=C(CS(=O)c1oc(-c2cccs2)nc1S(=O)(=O)c1ccc(Br)cc1)c1ccccc1` (stereo not given), for which the growth in the assay on HCT-15 colon was 101%; with HT29 colon, 102%; with SNB-75 CNS, 79.9%; with SNB-19 CNS, 86.9%; with U251 CNS, 88.2%; in the assay with PC-3 prostate, 85.5%. Besides, the growth with SK-MEL-5 melanoma was 97.7%; with UACC-62 melanoma, 88.4%; in the assay with LOX IMVI melanoma, 104%; with SK-MEL-28 melanoma, 105%.
Turning to `CCCCCCCCCCCCCCCCCCOc1ccc(CC(=O)OCC[N+](C)(C)C)cc1`, the growth was 102% with HCT-15 colon; 94.5% with HT29 colon; 113% with SNB-75 CNS; 90.7% with SNB-19 CNS; 92.2% with U251 CNS; 96.9% in the assay on PC-3 prostate. Moreover, the growth in the assay on SK-MEL-5 melanoma is 103%; in the assay with UACC-62 melanoma it was 97.4%; in the assay on LOX IMVI melanoma it was 91.1%; in the assay with SK-MEL-28 melanoma it was 103%.
As for `N#Cc1cccc(NC(=O)c2cc(-c3ccc(F)cc3F)ccc2O)c1`, the growth in the assay on HCT-15 colon was 13.3%; in the assay on HT29 colon, 104%; in the assay with SNB-75 CNS, 11.5%; with SNB-19 CNS it was 13.7%; in the assay with U251 CNS, 13%; with PC-3 prostate it was 20.3%. Besides, the growth in the assay on SK-MEL-5 melanoma is -98.5% (active); in the assay on UACC-62 melanoma, 13.7%; with LOX IMVI melanoma, 13.2%; in the assay on SK-MEL-28 melanoma, 25.6%.
For `Cc1cccc2c1S/C(=C/c1ccc([N+](=O)[O-])cc1)C2=O`, the growth with HCT-15 colon is 100%; in the assay on HT29 colon it was 92.5%; with SNB-75 CNS it was 82.4%; with SNB-19 CNS, 98.4%; with U251 CNS it was 78.4%; in the assay with PC-3 prostate, 91.5%. For the same compound, the growth in the assay on SK-MEL-5 melanoma is 99.4%; in the assay with UACC-62 melanoma it was 72.6%; in the assay on LOX IMVI melanoma, 93.1%; in the assay with SK-MEL-28 melanoma, 114%.
As to `COc1cc2cc(Oc3ccc(NC(=O)Nc4cccc(C(F)(F)F)c4)cc3)c(C)nc2cc1OCCN1CCOCC1`, the growth in the assay with HCT-15 colon was 27.2%; with HT29 colon, 35.3%; in the assay with SNB-75 CNS, 77.8%; in the assay on SNB-19 CNS, 30.7%; in the assay on U251 CNS, 28%; in the assay with PC-3 prostate, 15.7%. Further, the growth was 6.62% (active) in the assay with SK-MEL-5 melanoma, 50.8% in the assay on UACC-62 melanoma, 38.2% in the assay on LOX IMVI melanoma and 68.8% in the assay on SK-MEL-28 melanoma.
With `CCCCn1c(-c2ccc(C(=O)O/N=C(\N)c3ccc(OC)cc3)cc2)nc(-c2ccccc2)c1-c1ccccc1`, the growth was -47.5% (active) in the assay on HCT-15 colon; 21.8% in the assay with HT29 colon; -31.1% (active) in the assay on SNB-75 CNS; 23.9% in the assay on SNB-19 CNS; -52.6% (active) in the assay with U251 CNS; -7.41% (active) in the assay on PC-3 prostate. The growth in the assay with SK-MEL-5 melanoma is 41.8%; in the assay with UACC-62 melanoma, 29.1%; with LOX IMVI melanoma it was -93.1% (active); in the assay on SK-MEL-28 melanoma, 47%.
For the compound `COc1ccc2cc(C(C)C(=O)Nc3ccc(-c4n[nH]c(=S)n4C4CCCCC4)cc3)ccc2c1` (stereo not given), the growth is 54.3% in the assay with HCT-15 colon; 85.1% in the assay with HT29 colon; 67% in the assay with SNB-75 CNS; 80% in the assay on SNB-19 CNS; 56.8% in the assay with U251 CNS; 39.2% with PC-3 prostate. Moreover, the growth with SK-MEL-5 melanoma is 67.5%; in the assay on UACC-62 melanoma, 58.3%; with LOX IMVI melanoma, 70.7%; with SK-MEL-28 melanoma, 75.6%.
Take `Cc1cccc(NC2=C(Cl)C(=O)c3nc(C)ccc3C2=O)c1`: the growth in the assay on HCT-15 colon was -54.8% (active); with HT29 colon, 115%; in the assay on SNB-75 CNS, -64.9% (active); in the assay on SNB-19 CNS, 23.7%; in the assay with U251 CNS it was 32.8%; in the assay with PC-3 prostate, 24.6%. The growth with SK-MEL-5 melanoma was -93% (active); in the assay with UACC-62 melanoma it was -67% (active); in the assay with LOX IMVI melanoma, -54.6% (active); in the assay on SK-MEL-28 melanoma, -54.5% (active).
With `O=c1c2cc(C(F)(F)F)ccc2sc2c(NCCCNCCO)nc3ccccc3c12`, the growth was -67.2% (active) in the assay with HCT-15 colon; -41.4% (active) in the assay on HT29 colon; 56.9% in the assay on SNB-75 CNS; 23.2% in the assay with SNB-19 CNS; -60.6% (active) with U251 CNS; 23% with PC-3 prostate. Further, the growth in the assay on SK-MEL-5 melanoma is 38.3%; in the assay on UACC-62 melanoma, 74.8%; in the assay on LOX IMVI melanoma, -95.6% (active); with SK-MEL-28 melanoma, 55.5%.
